# Publication PMC8384837, “Expanding the binding specificity for RNA recognition by a PUF domain”
# Assays:
# Assay in all cases: yeast three-hybrid, YBZ-1, SC-Leu-His + 0.5 mM 3-AT, 4 days
# Conditions in all cases: tags: N-Gal4 AD-HA kept; label: inside an RPR1-promoter hybrid RNA with tandem MS2 sites; ssRNA
# PUM1 PUF domain R4-RMA = PUM1 PUF domain R4-RMA (Homo sapiens, UniProt Q14671 828-1176, N971R;H972M;Q975A)
# Outline: (§1)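 Each repeat of the Pumilio-1 PUF domain was randomized at its three base-contacting residues, and these libraries were co-expressed from a centromeric plasmid with matching RNA elements in strain YBZ-1. After four days on SC-Leu (input) or SC-Leu-His + 0.5 mM 3-AT (selection), the repeat regions were PCR-amplified and Illumina-sequenced. The interaction score compares variant frequency between input and selection as a log change, computed in log2 with a pseudocount of 1 for absent variants.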
# PUM1 PUF domain R8-KRW = PUM1 PUF domain R8-KRW (Homo sapiens, UniProt Q14671 828-1176, N1122K;Y1123R;Q1126W)
# Outline: as §1
# PUM1 PUF domain R7-QND = PUM1 PUF domain R7-QND (Homo sapiens, UniProt Q14671 828-1176, S1079Q;E1083D)
# Outline: as §1
# PUM1 PUF domain R8-PFV = PUM1 PUF domain R8-PFV (Homo sapiens, UniProt Q14671 828-1176, N1122P;Y1123F;Q1126V)
# Outline: as §1
# PUM1 PUF domain R7-RVC = PUM1 PUF domain R7-RVC (Homo sapiens, UniProt Q14671 828-1176, S1079R;N1080V;E1083C)
# Outline: as §1
# PUM1 PUF domain R7-GRL = PUM1 PUF domain R7-GRL (Homo sapiens, UniProt Q14671 828-1176, S1079G;N1080R;E1083L)
# Outline: as §1
# PUM1 PUF domain R7-GRV = PUM1 PUF domain R7-GRV (Homo sapiens, UniProt Q14671 828-1176, S1079G;N1080R;E1083V)
# Outline: as §1
# PUM1 PUF domain R3-RPH = PUM1 PUF domain R3-RPH (Homo sapiens, UniProt Q14671 828-1176, C935R;R936P;Q939H)
# Outline: as §1
# PUM1 PUF domain R3-RVT = PUM1 PUF domain R3-RVT (Homo sapiens, UniProt Q14671 828-1176, C935R;R936V;Q939T)
# Outline: as §1
# PUM1 PUF domain R3-RIR = PUM1 PUF domain R3-RIR (Homo sapiens, UniProt Q14671 828-1176, C935R;R936I;Q939R)
# Outline: as §1
# PUM1 PUF domain R5-KNA = PUM1 PUF domain R5-KNA (Homo sapiens, UniProt Q14671 828-1176, C1007K;R1008N;Q1011A)
# Outline: as §1
# PUM1 PUF domain R5-QIR = PUM1 PUF domain R5-QIR (Homo sapiens, UniProt Q14671 828-1176, C1007Q;R1008I;Q1011R)
# Outline: as §1
# PUM1 PUF domain R5-RTL = PUM1 PUF domain R5-RTL (Homo sapiens, UniProt Q14671 828-1176, C1007R;R1008T;Q1011L)
# Outline: as §1
# PUM1 PUF domain R2-LYL = PUM1 PUF domain R2-LYL (Homo sapiens, UniProt Q14671 828-1176, N899L;Q903L)
# Outline: as §1
# PUM1 PUF domain R1-TFR = PUM1 PUF domain R1-TFR (Homo sapiens, UniProt Q14671 828-1176, S863T;R864F;Q867R)
# Outline: as §1
# PUM1 PUF domain R1-CIR = PUM1 PUF domain R1-CIR (Homo sapiens, UniProt Q14671 828-1176, S863C;R864I;Q867R)
# Outline: as §1
# PUM1 PUF domain R1-KRQ = PUM1 PUF domain R1-KRQ (Homo sapiens, UniProt Q14671 828-1176, S863K)
# Outline: as §1
# Chain of PUM1 PUF domain R1-CIR (Q14671 828-1176 S863C/R864I/Q867R): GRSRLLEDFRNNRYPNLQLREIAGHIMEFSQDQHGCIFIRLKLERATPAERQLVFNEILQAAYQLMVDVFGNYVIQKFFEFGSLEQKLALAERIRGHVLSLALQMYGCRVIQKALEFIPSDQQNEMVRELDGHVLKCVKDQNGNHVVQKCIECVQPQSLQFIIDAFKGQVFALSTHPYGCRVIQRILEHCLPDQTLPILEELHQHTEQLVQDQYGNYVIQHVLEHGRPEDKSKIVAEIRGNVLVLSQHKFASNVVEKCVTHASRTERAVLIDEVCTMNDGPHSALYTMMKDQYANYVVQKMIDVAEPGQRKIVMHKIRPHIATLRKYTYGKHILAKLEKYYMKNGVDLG
# Chain of PUM1 PUF domain R5-QIR (Q14671 828-1176 C1007Q/R1008I/Q1011R): as the sequence (Q14671 828-1176 S863C/R864I/Q867R) above, with C36S, I37R, R40Q, C180Q, R181I, Q184R counted along it
# Chain of PUM1 PUF domain R3-RIR (Q14671 828-1176 C935R/R936I/Q939R): as the sequence (Q14671 828-1176 S863C/R864I/Q867R) above, with C36S, I37R, R40Q, C108R, R109I, Q112R counted along it
# Chain of PUM1 PUF domain R8-KRW (Q14671 828-1176 N1122K/Y1123R/Q1126W): as the sequence (Q14671 828-1176 S863C/R864I/Q867R) above, with C36S, I37R, R40Q, N295K, Y296R, Q299W counted along it
# Chain of PUM1 PUF domain R8-PFV (Q14671 828-1176 N1122P/Y1123F/Q1126V): as the sequence (Q14671 828-1176 S863C/R864I/Q867R) above, with C36S, I37R, R40Q, N295P, Y296F, Q299V counted along it
# Chain of PUM1 PUF domain R5-RTL (Q14671 828-1176 C1007R/R1008T/Q1011L): as the sequence (Q14671 828-1176 S863C/R864I/Q867R) above, with C36S, I37R, R40Q, C180R, R181T, Q184L counted along it
# Chain of PUM1 PUF domain R7-GRV (Q14671 828-1176 S1079G/N1080R/E1083V): as the sequence (Q14671 828-1176 S863C/R864I/Q867R) above, with C36S, I37R, R40Q, S252G, N253R, E256V counted along it
# Chain of PUM1 PUF domain R3-RVT (Q14671 828-1176 C935R/R936V/Q939T): as the sequence (Q14671 828-1176 S863C/R864I/Q867R) above, with C36S, I37R, R40Q, C108R, R109V, Q112T counted along it
# Chain of PUM1 PUF domain R7-GRL (Q14671 828-1176 S1079G/N1080R/E1083L): as the sequence (Q14671 828-1176 S863C/R864I/Q867R) above, with C36S, I37R, R40Q, S252G, N253R, E256L counted along it
# Chain of PUM1 PUF domain R1-TFR (Q14671 828-1176 S863T/R864F/Q867R): as the sequence (Q14671 828-1176 S863C/R864I/Q867R) above, with C36T, I37F counted along it
# Chain of PUM1 PUF domain R3-RPH (Q14671 828-1176 C935R/R936P/Q939H): as the sequence (Q14671 828-1176 S863C/R864I/Q867R) above, with C36S, I37R, R40Q, C108R, R109P, Q112H counted along it
# Chain of PUM1 PUF domain R2-LYL (Q14671 828-1176 N899L/Q903L): as the sequence (Q14671 828-1176 S863C/R864I/Q867R) above, with C36S, I37R, R40Q, N72L, Q76L counted along it
# Chain of PUM1 PUF domain R1-KRQ (Q14671 828-1176 S863K): as the sequence (Q14671 828-1176 S863C/R864I/Q867R) above, with C36K, I37R, R40Q counted along it
# Chain of PUM1 PUF domain R7-QND (Q14671 828-1176 S1079Q/E1083D): as the sequence (Q14671 828-1176 S863C/R864I/Q867R) above, with C36S, I37R, R40Q, S252Q, E256D counted along it
# Chain of PUM1 PUF domain R4-RMA (Q14671 828-1176 N971R/H972M/Q975A): as the sequence (Q14671 828-1176 S863C/R864I/Q867R) above, with C36S, I37R, R40Q, N144R, H145M, Q148A counted along it
# Chain of PUM1 PUF domain R7-RVC (Q14671 828-1176 S1079R/N1080V/E1083C): as the sequence (Q14671 828-1176 S863C/R864I/Q867R) above, with C36S, I37R, R40Q, S252R, N253V, E256C counted along it
# Chain of PUM1 PUF domain R5-KNA (Q14671 828-1176 C1007K/R1008N/Q1011A): as the sequence (Q14671 828-1176 S863C/R864I/Q867R) above, with C36S, I37R, R40Q, C180K, R181N, Q184A counted along it
sequence,measurement,setting,value
GGCUAGAACUAGUGGAUCCCCCGGCGCCCGGCGGCUCGAGCCCGGGUAAGUGUAAAUAGUCUGCAUGCCGCCGGGCGCCAUGCCUGCAGGUCGACUCUAGAAAACAUG,binding signal,PUM1 PUF domain R4-RMA,4.05 log2 enrichment (interaction score)
same,binding signal,PUM1 PUF domain R8-KRW,1.73 log2 enrichment (interaction score)
same,binding signal,PUM1 PUF domain R7-QND,3.96 log2 enrichment (interaction score)
same,binding signal,PUM1 PUF domain R8-PFV,1.89 log2 enrichment (interaction score)
GGCUAGAACUAGUGGAUCCCCCGGCGCCCGGCGGCUCGAGCCCGGGUAAGUUUAAAUAGUCUGCAUGCCGCCGGGCGCCAUGCCUGCAGGUCGACUCUAGAAAACAUG,binding signal,PUM1 PUF domain R7-RVC,2.88 log2 enrichment (interaction score)
same,binding signal,PUM1 PUF domain R7-GRL,2.75 log2 enrichment (interaction score)
same,binding signal,PUM1 PUF domain R7-GRV,2.62 log2 enrichment (interaction score)
GGCUAGAACUAGUGGAUCCCCCGGCGCCCGGCGGCUCGAGCCCGGGUAAGCGUAAAUAGUCUGCAUGCCGCCGGGCGCCAUGCCUGCAGGUCGACUCUAGAAAACAUG,binding signal,PUM1 PUF domain R8-KRW,3.21 log2 enrichment (interaction score)
same,binding signal,PUM1 PUF domain R8-PFV,2.24 log2 enrichment (interaction score)
GGCUAGAACUAGUGGAUCCCCCGGCGCCCGGCGGCUCGAGCCCGGGUAAGUGUAAUUAGUCUGCAUGCCGCCGGGCGCCAUGCCUGCAGGUCGACUCUAGAAAACAUG,binding signal,PUM1 PUF domain R3-RPH,3.26 log2 enrichment (interaction score)
same,binding signal,PUM1 PUF domain R3-RVT,2.47 log2 enrichment (interaction score)
same,binding signal,PUM1 PUF domain R3-RIR,4.33 log2 enrichment (interaction score)
GGCUAGAACUAGUGGAUCCCCCGGCGCCCGGCGGCUCGAGCCCGGGUAAGUGUCAAUAGUCUGCAUGCCGCCGGGCGCCAUGCCUGCAGGUCGACUCUAGAAAACAUG,binding signal,PUM1 PUF domain R5-KNA,2.79 log2 enrichment (interaction score)
same,binding signal,PUM1 PUF domain R5-QIR,3.55 log2 enrichment (interaction score)
same,binding signal,PUM1 PUF domain R5-RTL,2.38 log2 enrichment (interaction score)
GGCUAGAACUAGUGGAUCCCCCGGCGCCCGGCGGCUCGAGCCCGGGUAAGUGUAAAAAGUCUGCAUGCCGCCGGGCGCCAUGCCUGCAGGUCGACUCUAGAAAACAUG,binding signal,PUM1 PUF domain R2-LYL,3.33 log2 enrichment (interaction score)
GGCUAGAACUAGUGGAUCCCCCGGCGCCCGGCGGCUCGAGCCCGGGUAAGUGUUAAUAGUCUGCAUGCCGCCGGGCGCCAUGCCUGCAGGUCGACUCUAGAAAACAUG,binding signal,PUM1 PUF domain R5-QIR,1.95 log2 enrichment (interaction score)
GGCUAGAACUAGUGGAUCCCCCGGCGCCCGGCGGCUCGAGCCCGGGUAAGUGUAAGUAGUCUGCAUGCCGCCGGGCGCCAUGCCUGCAGGUCGACUCUAGAAAACAUG,binding signal,PUM1 PUF domain R3-RIR,5.02 log2 enrichment (interaction score)
GGCUAGAACUAGUGGAUCCCCCGGCGCCCGGCGGCUCGAGCCCGGGUAAGUGUAAAUCGUCUGCAUGCCGCCGGGCGCCAUGCCUGCAGGUCGACUCUAGAAAACAUG,binding signal,PUM1 PUF domain R1-TFR,6.07 log2 enrichment (interaction score)
same,binding signal,PUM1 PUF domain R1-CIR,4.43 log2 enrichment (interaction score)
same,binding signal,PUM1 PUF domain R1-KRQ,5.97 log2 enrichment (interaction score)
GGCUAGAACUAGUGGAUCCCCCGGCGCCCGGCGGCUCGAGCCCGGGUAAGUGUAAAUUGUCUGCAUGCCGCCGGGCGCCAUGCCUGCAGGUCGACUCUAGAAAACAUG,binding signal,PUM1 PUF domain R1-CIR,0.87 log2 enrichment (interaction score)
